Data reported in the supplement of paper PMC4206461.
A number with no mark means an inactive call.

test system: Pseudomonas aeruginosa PA14 dppA1-A5 penta mutant + pBBR5.DppA1 (PA14_58350); test: respiration area under curve with compound as sole nitrogen source, 24 h (OmniLog AUC (arbitrary units)); higher = more respiration / better utilisation as nitrogen source
Procedure: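 Biolog Phenotype MicroArray plates PM6-PM8: each di/tripeptide is the sole nitrogen source. Tetrazolium reduction was read in the OmniLog for 24 h at 37°C and summarised as area under the respiration curve (arbitrary units). Values below 2000 count as no respiration. Strain is the SBP penta mutant complemented with DppA1 on a plasmid under its native promoter. Lys/His/Cys peptides are excluded.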

SMILES	respiration area under curve
CC(C)C[C@H](NC(=O)CNC(=O)CN)C(=O)O (plate: PM8)	3880 (active)
CC(C)C[C@@H](NC(=O)CNC(=O)CN)C(=O)O (plate: PM8)	232
